# Data from PubChem BioAssay.
# Calls of active or inactive are those of the source.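 How the source made its calls, unless noted: active means inhibition at or above 50% at 10 µM; inactive means inhibition below 50%.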
# Assays:
# [1] = inhibitors of TNFa-induced NFkB p65 translocation, primary screen, imaging, HUVEC, MLSMR starter and 10KST1 sets (AID 438;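 active means inhibition above 20% together with a positive visual image hit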;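 further: compound added about 3h40 before a 20 min TNFalpha stimulation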;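 on inhibition: signal is the nuclear over cytoplasmic p65 intensity ratio per well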); conditions: HUVEC TNFa-induced p65 nuclear translocation; cell count: measured here: nuclei count (cytotoxicity indicator), at 2.08 µM; inhibition: at 2 µM, stronger effect = higher value, 0% TNFa-plus-vehicle, 100% no-TNFa wells
# [2] = inhibitors of mutant huntingtin aggregation, primary screen, imaging, exon1htt(103Q)mCFP cells, high-content imaging (AID 483;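 active means visual image review flags a hit and inhibition of aggregation exceeds 20%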;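 further: compound exposure lasted 3 days before fixation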;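 on nuclei count: percent of the per-plate median nuclei count of sample wells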); conditions: exon1htt(103Q)mCFP cell line, aggregate imaging, at 2 µM; inhibition of aggregation: stronger effect = higher value; nuclei count: measured here: cell count, toxicity
# [3] = inhibitors of E-selectin induction by TNFa, primary screen, imaging, HUVEC, immunofluorescence, MLSMR starter and 10KST1 sets (AID 487;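 active means visually confirmed hit in the image check and inhibition above 20%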;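 on inhibition: signal is fraction of cell area covered by stained E-selectin grains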;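 on nuclei count: 100% = median nuclei count of all wells on the same plate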); conditions: HUVEC TNFalpha-induced E-selectin immunofluorescence imaging, at 2 µM; inhibition: stronger effect = higher value; nuclei count: measured here: cell number, toxicity
# [4] = target: Voltage-gated potassium channel subunit beta-2 (Rattus norvegicus) (UniProt P62483); assay: KvBeta enzyme negative modulators, primary screen, biochemical, NADPH fluorescence (AID 622;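 active means fluorescence slope higher than the sample average by over 3 SD, cut at about -0.22 in these data, passing the limit was not always enough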;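 further: slope of raw intensity against log time taken from 70 to 1610 s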); conditions: recombinant KvBeta, 4-cyanobenzaldehyde reduction, at 10 µM, stronger effect = higher value
# [5] = target: Voltage-gated potassium channel subunit beta-2 (Rattus norvegicus) (UniProt P62483); assay: KvBeta positive modulators, primary screen, biochemical, NADPH fluorescence (AID 623;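 active means NADPH fluorescence slope more negative than the mean of all samples by about 3 SD, 99.7% confidence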;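 further: fluorescence intensity change per second fitted from 20 to 320 s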); conditions: Recombinant KvBeta, NADPH fluorescence decrease slope, 10 min; at 10 µM; stronger effect = lower value
# [6] = target: Alpha-2C adrenergic receptor (Homo sapiens) (UniProt P18825); assay: modulators of alpha2C/GIRK thallium flux, primary screen, cell-based, HEK293 alpha2C/GIRK1/2 (AID 624;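 active means fluorescence slope after compound addition differing from the mean of all screened samples at 99.7% confidence, in either direction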;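 further: slope of fluorescence ratio to pre-addition baseline per second over 15 to 24 s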); conditions: thallium flux BTC fluorescence, at 10 µM, actives lie on both sides
# [7] = inhibitors of Sendai virus-induced IRF3 signaling, primary screen, TLR/RLR signaling modifier project, cell-based, Sendai virus stimulus, luciferase, 10K MLSCN set (AID 602276); conditions: HEK293 RL24 IRF3 luciferase reporter, at 10 µM, stronger effect = higher value;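 further: firefly luciferase from ISG56 promoter only with Renilla not read in this screen; 0% = Sendai virus plus DMSO and 100% = medium plus DMSO without virus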
# [8] = inhibitors of poly I:C-induced TLR3 signaling, primary screen, cell-based, poly I:C stimulus, luciferase, 10K MLSCN set (AID 602277;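 active means inhibition of the reporter signal at or above 50%; inactive means inhibition below 50%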); conditions: HEK293-TLR3 RL24 IRF3 luciferase reporter, at 10 µM, stronger effect = higher value
# Sequence of Voltage-gated potassium channel subunit beta-2 (Rattus norvegicus) (P62483 whole entry, looked up): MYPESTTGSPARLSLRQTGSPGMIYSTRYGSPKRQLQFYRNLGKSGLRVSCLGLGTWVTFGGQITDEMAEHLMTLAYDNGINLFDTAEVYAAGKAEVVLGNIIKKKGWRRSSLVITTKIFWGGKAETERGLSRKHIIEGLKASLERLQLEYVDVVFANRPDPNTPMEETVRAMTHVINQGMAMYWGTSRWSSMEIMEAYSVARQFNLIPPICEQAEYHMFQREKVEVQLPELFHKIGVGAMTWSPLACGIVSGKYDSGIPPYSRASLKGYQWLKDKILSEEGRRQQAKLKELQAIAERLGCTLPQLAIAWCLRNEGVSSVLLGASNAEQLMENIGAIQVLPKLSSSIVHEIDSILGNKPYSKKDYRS
# Sequence of Alpha-2C adrenergic receptor (Homo sapiens) (P18825 whole entry, looked up): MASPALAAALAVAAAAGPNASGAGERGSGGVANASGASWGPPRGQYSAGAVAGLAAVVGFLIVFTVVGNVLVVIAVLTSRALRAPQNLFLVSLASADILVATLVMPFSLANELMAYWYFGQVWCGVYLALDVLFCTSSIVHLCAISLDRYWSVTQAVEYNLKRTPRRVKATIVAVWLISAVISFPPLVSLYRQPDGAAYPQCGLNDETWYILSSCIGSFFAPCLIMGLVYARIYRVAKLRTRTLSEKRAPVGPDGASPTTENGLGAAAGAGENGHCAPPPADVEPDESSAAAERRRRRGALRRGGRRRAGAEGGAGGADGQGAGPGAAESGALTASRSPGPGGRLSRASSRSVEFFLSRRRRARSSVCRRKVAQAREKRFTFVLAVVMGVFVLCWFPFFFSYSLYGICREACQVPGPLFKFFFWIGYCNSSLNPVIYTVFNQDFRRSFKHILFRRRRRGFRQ
SMILES,cell count [1],inhibition [1],inhibition of aggregation [2],nuclei count [2] [%],inhibition [3],nuclei count [3] [%],fluorescence slope [4],NADPH fluorescence slope [5],slope [6],inhibition [7],inhibition [8]
COc1ccc(-c2nc(CS(=O)CC(=O)NCc3ccccn3)c(C)o2)cc1 (centres undefined),518,1.9% (inactive),-23.1% (inactive),104,-25.4% (inactive),99.7,-0.527 (inactive),-1.1e-05 (inactive),0.00839 (inactive),44.5% (inactive),9.92% (inactive)
CN(Cc1cccs1)C(=O)CCc1ccc(S(=O)(=O)N2CCOCC2)cc1,475,1% (inactive),-10.3% (inactive),94,-10.9% (inactive),114,-0.466 (inactive),-3.6e-05 (inactive),0.00394 (inactive),-6.32% (inactive),14.6% (inactive)
CC(OC(=O)C1CC=CCC1C(N)=O)C(Cl)=C(Cl)Cl (centres undefined),326,1.3% (inactive),-6% (inactive),108,-94.9% (inactive),132,-0.506 (inactive),-1.1e-05 (inactive),0.00744 (inactive),-2.75% (inactive),6.78% (inactive)
COC(=O)c1ccc(C)c(NS(=O)(=O)c2ccc3c(c2)OCCO3)c1,263,12.5% (inactive),22.6% (inactive),56.8,-60.4% (inactive),94,-0.393 (inactive),-5.8e-05 (inactive),0.00526 (inactive),43.8% (inactive),58.5% (active)
COc1nc(NCCc2ccc(OC)c(OC)c2)nc(NC(C)(C)CO)n1,336,-1.4% (inactive),13.7% (inactive),97.3,-7% (inactive),108,-0.496 (inactive),-1.3e-06 (inactive),0.00642 (inactive),15.5% (inactive),11.8% (inactive)
Cc1noc(/C=C/N(C)C)c1S(=O)(=O)N1CCc2ccccc21,611,3.4% (inactive),24.9% (inactive),89.8,-60.7% (inactive),115,-0.558 (inactive),-8.6e-06 (inactive),0.00715 (inactive),-1.69% (inactive),55.2% (active)
C/C=C(\C)c1nnc(NC(=O)OCC)s1,743,-5% (inactive),-16% (inactive),115,-52% (inactive),110,-0.342 (inactive),-5.8e-05 (inactive),0.00534 (inactive),-36.1% (inactive),-51.1% (inactive)
CCCCOc1ccc(CSc2n[nH]c(C)n2)cc1,243,0.2% (inactive),-0.4% (inactive),86.8,5.3% (inactive),96.6,-0.435 (inactive),2.4e-05 (inactive),0.00825 (inactive),-55.7% (inactive),-90.2% (inactive)
CCn1cc(C2Nc3ccccc3C(=O)N2O)c(C)n1 (centres undefined),428,8.8% (inactive),-27.6% (inactive),112,-66.4% (inactive),104,-0.301 (inactive),-4.1e-05 (inactive),0.0057 (inactive),-41.1% (inactive),-70.4% (inactive)
C=CCN1C(=O)CS/C1=N/c1nccs1,785,-8.5% (inactive),3.5% (inactive),107,-5.5% (inactive),101,-0.459 (inactive),-1.1e-05 (inactive),0.00406 (inactive),15.5% (inactive),14.3% (inactive)
Cn1c(=O)c2c([nH]c(=O)n2C)n(C)c1=O,364,1.7% (inactive),2.6% (inactive),104,16.9% (inactive),101,-0.435 (inactive),-0.000114 (inactive),0.00554 (inactive),18% (inactive),20.1% (inactive)
CCOc1ccc2nc(SCC(=O)N3CCCCCC3)c(C#N)cc2c1,611,9.1% (inactive),-7.9% (inactive),98.1,-95.4% (inactive),150,-0.584 (inactive),-3.2e-05 (inactive),0.00304 (inactive),-1.31% (inactive),-24.8% (inactive)
Cc1ccc2c(c1)C1CCCC3C1N2CC(=O)N3Cc1ccccc1 (centres undefined),331,-7.1% (inactive),-7.3% (inactive),81.8,-136% (inactive),131,-0.498 (inactive),-3.8e-05 (inactive),0.00336 (inactive),7.59% (inactive),-11.1% (inactive)
COc1ccc(CCNC(=O)C2=COCCO2)cc1,596,4.2% (inactive),51.2% (active),90.3,53.6% (active),99.1,-0.545 (inactive),-2.9e-05 (inactive),0.00546 (inactive),-14.5% (inactive),-26.2% (inactive)
Cn1cccc1Cc1nnc(SCC(=O)NCC2CCCO2)n1-c1ccc(F)cc1 (centres undefined),716,-4% (inactive),50.2% (active),95.9,-44.1% (inactive),111,-0.537 (inactive),-3e-05 (inactive),0.00677 (inactive),10.8% (inactive),39.9% (inactive)
Cc1ccccc1CSc1nnc(C)c(=O)[nH]1,600,1.1% (inactive),-41.3% (inactive),105,-37.9% (inactive),133,-0.581 (inactive),1.6e-05 (inactive),0.00756 (inactive),12.3% (inactive),13.6% (inactive)
CN1C(=O)CC(N2CCC(C(N)=O)(N3CCCCC3)CC2)C1=O (centres undefined),540,5.4% (inactive),-7.1% (inactive),111,10.3% (inactive),117,-0.593 (inactive),-4.9e-05 (inactive),0.00424 (inactive),15% (inactive),16.9% (inactive)
CCOC(=O)C1CCN(c2c(N3CCCC(C(=O)OCC)C3)c(=O)c2=O)CC1 (centres undefined),838,3.2% (inactive),-6.4% (inactive),101,-138% (inactive),115,-0.616 (inactive),9.3e-06 (inactive),0.0058 (inactive),-1.39% (inactive),19.7% (inactive)
CCC(CC)n1[nH]c(=O)c2c(C)cc(C)nc21,368,0.2% (inactive),0.4% (inactive),106,13.4% (inactive),106,-0.299 (inactive),-6.9e-05 (inactive),0.00499 (inactive),6.59% (inactive),13.6% (inactive)
